Assay results published in PubChem BioAssay (Tox21).
Inconclusive results are not listed. Calls of active or inactive are those of the source. Calls follow the shape of the dose curve; as a rule, active = well fitted curve in the direction sought with a large enough effect in the repeat runs; inconclusive = weak or mixed curves; inactive = no such curve, though single readings can be large; an effect the other way counts as inactive or inconclusive.

Tests used:
[1] = qHTS RealTime-Glo MT Cell Viability Assay in HepG2 cells - 24 hour (AID 1224867); also: nearly all actives have a fitted effect of over 50% in size
Procedure, shortened: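 HepG2 cells were seeded at 600 cells/well together with NanoLuc luciferase and a cell-permeant prosubstrate, preincubated 5 h at 37 C/5% CO2, then pin-dosed with compounds in DMSO. Nonlytic luminescence from viable cells was read at each time point.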

[2] = qHTS RealTime-Glo MT Cell Viability Assay in HEK293 cells - 32 hour (AID 1224868); also: top concentration of the series differs between compounds; nearly all actives have a fitted effect of over 50% in size
Procedure, shortened: (§1)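 HEK293 cells were seeded at 600 cells/well together with NanoLuc luciferase and cell-permeant prosubstrate, preincubated 5 h at 37 C/5% CO2, then given compound in DMSO by pintool. Luminescence from viable-cell prosubstrate reduction was read repeatedly over 40 h.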

[3] = A CellTox Green Cytotoxicity Assay to monitor cytotoxicity in HEK293 cells - 0 hour (AID 1224869); also: nearly all actives have a fitted effect of over 50% in size
Procedure, shortened: (§2)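 Each value comes from one timepoint of a single continuous run in which HEK293 cells with CellTox Green were exposed to compound for up to 40 h at 37 C, dye fluorescence rising with cell death.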

[4] = qHTS RealTime-Glo MT Cell Viability Assay in HepG2 cells - 40 hour (AID 1224870); also: nearly all actives have a fitted effect of over 50% in size
Procedure, shortened: (§3)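 HepG2 cells (600/well) mixed with RealTime-Glo MT reagent, settled 5 h at 37 C/5% CO2 before compound addition. Nonlytic NanoLuc luminescence from viable-cell prosubstrate reduction read repeatedly during 40 h treatment at 37 C.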

[5] = A CellTox Green Cytotoxicity Assay to monitor cytotoxicity in HEK293 cells - 40 hour (AID 1224871); also: nearly all actives have a fitted effect of over 45% in size
Procedure, shortened: as §2

[6] = qHTS RealTime-Glo MT Cell Viability Assay in HepG2 cells - 8 hour (AID 1224873); also: nearly all actives have a fitted effect of over 55% in size
Procedure, shortened: as §3

[7] = qHTS RealTime-Glo MT Cell Viability Assay in HEK293 cells - 40 hour (AID 1224874); conditions: RealTime-Glo luminescence; max response: active compounds read low; also: nearly all actives have a fitted effect of over 50% in size
Procedure, shortened: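 qHTS format; HEK293 cells with NanoLuc/prosubstrate reagent, 37 C/5% CO2 for 5 h pre-dosing; compounds 23 nL in DMSO; luminescence at each time point reflects viable cells.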

[8] = A CellTox Green Cytotoxicity Assay to monitor cytotoxicity in HEK293 cells - 24 hour (AID 1224875); also: series mostly up to about 77 µM; nearly all actives have a fitted effect of over 45% in size
Procedure, shortened: as §2

[9] = qHTS RealTime-Glo MT Cell Viability Assay in HEK293 cells - 16 hour (AID 1224872)
Procedure, shortened: as §1
% is scaled to controls: 0 for no effect and ±100 for the full control effect.

O=C(Nc1cccc(C2=NCCN2)c1)Nc1cccc(C2=NCCN2)c1
inactive: activity change, negative = cytotoxicity [1] 1.81% [at 15.8 µM] | activity change, negative = cytotoxic [2] -5.26% [at 15.8 µM] | cytotoxicity [3] -3.81% [at 15.8 µM] | activity change, negative = cytotoxic [4] 2.87% [at 15.8 µM] | cytotoxicity increase [5] -2.61% [at 15.8 µM] | viability change, negative = cytotoxic [6] 1.42% [at 15.8 µM] | max response [7] -2.84% | activity change [8] -4.45% [at 15.8 µM, active compounds read high]

COc1ccc(/C=N/NC(=O)c2ccncc2)cc1OC
inactive: outcome [1] | Potency [2] | Potency [3] | outcome [4] | Potency [5] | Potency [9] | outcome [6] | Potency [8]

O=CO
inactive: activity change, negative = cytotoxicity [1] 0.773% [at 6.97 µM] | activity change, negative = cytotoxic [2] 1.16% [at 6.97 µM] | cytotoxicity [3] -3.71% [at 6.97 µM] | activity change, negative = cytotoxic [4] 17.5% [at 6.97 µM] | activity change, negative = cytotoxicity [9] 2.46% [at 6.97 µM] | viability change, negative = cytotoxic [6] -8.93% [at 6.97 µM]

CCN(CCO)c1cccc(C)c1
inactive: outcome [1] | Potency [2] | Potency [3] | outcome [4] | Potency [5] | outcome [6] | max response [7] 6.86% | Potency [8]

O=C(O)Cc1cccc(-c2cc(CCCCCCc3ccc(O[C@H]4O[C@H](CO)[C@@H](O)[C@H](O)[C@@H]4O)c(-c4cccc(CC(=O)O)c4)c3)ccc2O[C@H]2O[C@H](CO)[C@@H](O)[C@H](O)[C@@H]2O)c1
inactive: activity change, negative = cytotoxicity [1] 2.07% [at 0.29 µM] | activity change, negative = cytotoxic [2] 4.81% [at 0.29 µM] | cytotoxicity [3] 3% [at 0.29 µM] | activity change, negative = cytotoxic [4] -21.2% [at 0.29 µM] | cytotoxicity increase [5] -17.8% [at 0.29 µM] | activity change, negative = cytotoxicity [9] 3.33% [at 0.29 µM] | max response [7] -2.4% | activity change [8] -8.86% [at 0.29 µM, active compounds read high]

CCN(CC)C(=O)C1CN2CCc3cc(OC)c(OC)cc3C2CC1OC(C)=O (stereo not drawn)
inactive: outcome [1] | Potency [2] | Potency [3] | outcome [4] | Potency [5] | Potency [9] | outcome [6] | max response [7] -4.78% | Potency [8]

CC(=O)OCC(=O)[C@@]1(O)[C@H](OC(C)=O)C[C@H]2[C@@H]3CCC4=CC(=O)C=C[C@]4(C)[C@@]3(F)[C@@H](O)C[C@@]21C
inactive: outcome [1] | Potency [2] | Potency [3] | outcome [4] | Potency [9] | outcome [6] | max response [7] 3.94% | Potency [8]

CCC(O)C(C)(C)C (stereo not drawn)
inactive: outcome [1] | Potency [2] | Potency [3] | outcome [4] | Potency [9] | outcome [6]

CCC1Nc2cc(Cl)c(S(N)(=O)=O)cc2S(=O)(=O)N1 (stereo not drawn)
inactive: outcome [1] | Potency [2] | Potency [3] | outcome [4] | Potency [5] | Potency [9] | outcome [6] | Potency [8]

Cc1nc(C)nc(N2C[C@@H](C)N(c3ccnc([C@@H](C)O)n3)[C@@H](C)C2)n1
inactive: outcome [1] | Potency [2] | Potency [3] | outcome [4] | Potency [5] | outcome [6] | max response [7] 9.39% | Potency [8]

CCOC(=O)C(=O)c1csc(NC=O)n1
inactive: outcome [1] | Potency [2] | Potency [3] | outcome [4] | Potency [5] | outcome [6] | max response [7] 0.45% | Potency [8]

CC(=O)N(CC(O)CO)c1c(I)c(C(=O)NCC(O)CO)c(I)c(C(=O)NCC(O)CO)c1I (stereo not drawn)
inactive: outcome [1] | Potency [2] | Potency [3] | outcome [4] | Potency [9] | outcome [6] | max response [7] 6.97% | Potency [8]

NC(Cc1c[nH]c2ccccc12)C(=O)O (stereo not drawn)
inactive: outcome [1] | Potency [2] | Potency [3] | outcome [4] | Potency [5] | Potency [9] | outcome [6] | max response [7] 13.4% | Potency [8]

O=C(O)c1c(Cl)ccc(Cl)c1Cl
inactive: outcome [1] | Potency [2] | Potency [3] | outcome [4] | Potency [5] | Potency [9] | outcome [6] | Potency [8]

CCOC(=O)OCC/C(SC(=O)OCC)=C(\C)N(C=O)Cc1cnc(C)nc1N
inactive: outcome [1] | Potency [2] | Potency [3] | outcome [4] | Potency [5] | Potency [9] | outcome [6] | Potency [8]

O=C(c1ccc2c(c1)C(=O)OC2=O)c1ccc2c(c1)C(=O)OC2=O
inactive: outcome [1] | Potency [2] | Potency [3] | outcome [4] | Potency [5] | outcome [6] | max response [7] -1.77% | Potency [8]

CCOC(=O)CCc1ccccc1
inactive: outcome [1] | Potency [2] | Potency [3] | outcome [4] | Potency [5] | outcome [6] | max response [7] 3.62% | Potency [8]

CCCCOC(=O)C(=O)OCCCC
inactive: outcome [1] | Potency [2] | Potency [3] | outcome [4] | Potency [5] | Potency [9] | outcome [6] | Potency [8]

CC(C)COC(=O)CCCCC(=O)OCC(C)C
inactive: outcome [1] | Potency [2] | Potency [3] | outcome [4] | Potency [5] | outcome [6] | max response [7] -8.63% | Potency [8]

CC1=CC[C@H](CC=O)C1(C)C
inactive: outcome [1] | Potency [2] | Potency [3] | outcome [4] | Potency [5] | outcome [6] | max response [7] 1.6% | Potency [8]

O=C(O)c1ccccc1C(=O)OCc1ccccc1
inactive: outcome [1] | Potency [2] | Potency [3] | outcome [4] | Potency [5] | Potency [9] | outcome [6] | Potency [8]

CC(C)=CC(C)(C)C
inactive: outcome [1] | Potency [2] | Potency [3] | outcome [4] | Potency [5] | outcome [6] | max response [7] 6.16% | Potency [8]

CC(C)CCCC(C)CC=O (stereo not drawn)
inactive: outcome [1] | Potency [2] | Potency [3] | outcome [4] | Potency [5] | outcome [6] | Potency [8]

CCCCCCCC[Si](OCC)(OCC)OCC
inactive: outcome [1] | Potency [2] | Potency [3] | outcome [4] | Potency [5] | outcome [6] | max response [7] 0.929%
